# In the library only some 3.5% were active in any assay of this set; here they are far more common.
# TROY signal inh – TROY signaling inhibition | inhibition, % at 10 µM | hit rate 0.98% among 360,000 | Q293 LMP1-TROYcd NF-kB luciferase reporter, 4 h | AID 1347056;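 active = compounds whose plate-normalised and pattern-corrected inhibition of the luciferase reporter signal at the single screening dose is 50% or more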
# TRAIL sens C8 – sensitizes caspase-8 expressing cells to TRAIL; NB7+C8 cells + TRAIL, ATPlite viability luminescence; inhibition (viability loss, TRAIL sensitization), % at 10 µM; hit rate 1% among 360,000; AID 624354;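 active = compounds causing at least 50% loss of cell viability in the single-dose screen, relative to plate controls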
# HSP90 inh – HSP90 refolding inhibition in rabbit reticulocyte lysate | luciferase refolding luminescence, 3 h | inhibition, % at 5.6 µM | hit rate 0.91% among 290,000;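 active = inhibition above the screen-wide mean plus 3 SD, computed separately per campaign, cut at about 16% in these data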;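 note: 0% = DMSO wells and 100% = 60 µM geldanamycin wells; inhibitors lower the luminescence because luciferase stays unfolded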
# Platelet DG rel – platelet dense granule release activity; human platelet-rich plasma, SFLLRN dense granule ATP release, luminescence; inhibition, %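 (compounds screened at 7.5 µM in platelet-rich plasma)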; hit rate 0.22% among 300,000;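 active = mean replicate score, as percent of positive control, at or above 50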
# TWEAK-Fn14 inh – blocks TWEAK-Fn14 interaction in a reporter cell assay; TWEAK-stimulated Fn14 reporter cells, luciferase luminescence, 8 h; inhibition, % at 10 µM; hit rate 2% among 360,000; in the data active = inhibition above about 50%
# PPC-1+TRAIL kill – kills PPC-1 cancer cells in the presence of TRAIL. PPC-1 cells + TRAIL, ATPLite viability luminescence. AID 1443. hit rate 0.41% among 220,000. cell killing (% activity), % at 4 µM or 5 µM;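 active = cell killing above 50% in the first pass at 4 µM, then a duplicate retest at 5 µM averaging 50% or more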;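 note: plate controls were cells with TRAIL plus DMSO for no effect and medium-only wells lacking cells for full effect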
# * = called active by the depositor; nt = no result shown.
SMILES,TROY signal inh,TRAIL sens C8,HSP90 inh,Platelet DG rel,TWEAK-Fn14 inh,PPC-1+TRAIL kill
CC(C)c1nc(C#N)c(NN)o1,21,-7,-4,1,21,15
NNC(=O)C1COc2cc3ccccc3cc2O1 (centres undefined),13,-9,2,1,8,nt
O=C(Nc1cccc(Oc2ccccc2)c1)c1ccc(-n2cncn2)c2ccoc12,26,-8,nt,nt,20,nt
CN1C(=CC=C2C=C(I)C(=O)C(I)=C2)C(C)(C)c2ccccc21,31,24,3,nt,6,50*
COc1cc2c(cc1OC)-c1cc(Nc3ccc(C)cc3)nc(=O)n1CC2,1,2,-3,113*,-38,nt
O=C(/C=C/c1ccccc1Cl)Nc1ccccc1,-11,34,13,32,25,36
COC(=O)CCn1nnc(-c2ccc(C(C)C)cc2)n1,50*,8,-1,-4,68*,19
O=C(COC(=O)C12CC3CC(CC(O)(C3)C1)C2)Nc1ccccc1OC(F)F,3,15,7,1,0,14
C[C@@H]1CN([C@H](C)CO)C(=O)CCCn2nncc2CO[C@@H]1CN(C)S(=O)(=O)c1ccccc1C#N,-13,-3,nt,nt,5,nt
CCOC(=O)C1=CN(CC2CCCCC2)CCC1=O,4,-10,nt,nt,-16,nt
CCCCCCn1cc(CN2CC(N3CCN(CCN(C)C)CC3)CS2(=O)=O)nn1 (centres undefined),-6,5,nt,nt,12,nt
CCN(CC)S(=O)(=O)c1cccc2cc(C(=O)O)c(O)cc12,nt,3,1,-6,79*,19
Cc1nc2sccn2c(=O)c1S(=O)(=O)NCC(C)c1ccccc1 (centres undefined),0,6,0,58*,-1,nt
CCOC(=O)c1nn2c(C(F)(F)F)cc(-c3ccc(OC)cc3)nc2c1Br,-7,11,-2,11,-32,nt
COc1ccc(-n2nnnc2C(c2ccccc2OC(F)(F)F)N2CCN(C/C=C/c3ccccc3)CC2)cc1 (centres undefined),11,-1,nt,nt,38,nt
Cc1nc2c(o1)C(=O)c1ccccc1C2=Nc1ccccc1,10,95*,nt,nt,95*,nt
CCOc1ccc2nc(NC(=O)CN3CCC(n4nnc5cc(F)ccc54)CC3)sc2c1,57*,32,-3,-2,33,17
COc1cccc(CNC(=O)c2cccc(NC(=O)C3=C(C)OCCS3)c2)c1,18,5,3,0,10,nt
CCc1nnc(NC(=O)c2nc(S(=O)(=O)Cc3ccccc3)ncc2Cl)s1,33,94*,1,-22,97*,nt
Cc1ccc(NC(=O)C2CC(=O)N(Cc3ccccc3)C2)cc1S(=O)(=O)N1CCCCCC1 (centres undefined),61*,17,-1,-3,88*,10
Cc1cn([C@H]2C[C@H](O)[C@@H](CNS(=O)(=O)c3ccc(NS(=O)(=O)N(C)C)cc3)O2)c(=O)[nH]c1=O,-8,-7,nt,nt,9,nt
O=C1c2cccc3c([N+](=O)[O-])ccc(c23)C(=O)N1O,12,45,-2,-4,-19,nt
CC1(C)CC[C@]2(C(=O)n3ccnc3)CC[C@]3(C)[C@H](C(=O)C=C4[C@@]5(C)C=C(C#N)C(=O)C(C)(C)[C@@H]5CC[C@]43C)[C@@H]2C1,75*,88*,nt,nt,106*,nt
CC[C@H](C)C1OC(=O)[C@@H](C)[C@@H](CC)NC(=O)[C@H](C)N(C)C(=O)C(C)(C)C(=O)C(C)NC(=O)[C@H](Cc2ccc(OC)cc2)N(C)C(=O)[C@H](C(C)C)N(C)C(=O)CNC(=O)[C@H](CC(C)C)N(C)C(=O)CNC1=O (some centres undefined),54*,55*,nt,nt,12,nt
O=C1NC[C@@H](CCCCN2C[C@H](Cc3ccc(O)cc3)N(CCc3ccccc3)C(=O)C2=O)N(CCc2ccccc2)C1=O,-9,-18,nt,nt,14,nt
SMILES,TROY signal inh,TRAIL sens C8,HSP90 inh,Platelet DG rel,TWEAK-Fn14 inh,PPC-1+TRAIL kill
COc1cc(NC(=O)Nc2nc(C(N)Cc3ccc(C(F)(F)F)cc3)cs2)cc(OC)c1OC (centres undefined),14,53*,nt,nt,5,nt
CN(C(=O)c1ccc(S(=O)(=O)c2cccc(Cl)c2)c([N+](=O)[O-])c1)C1CCCCC1,56*,20,5,1,92*,15
COc1ccc(/C=N/NC(=O)c2ccc(N(C)S(=O)(=O)c3ccccc3)cc2)cc1,-4,-4,-2,14,51*,0
Cc1cc(C)c(C)c(OCCn2ccnc2)c1,20,4,-2,3,111*,nt
COc1ccc(/C=C2\Oc3ccccc3C2=O)cc1,26,72*,nt,nt,65*,nt
O=C(Nc1ccccc1)c1cc2ccccc2o1,-10,56*,13,44,49,32
O=C(Nc1ccccc1)c1ccc2c(c1)OCCO2,-64,34,5,26,-3,46
Brc1csc(C=Nc2ccc3c(c2)OCCOCCOCCOCCO3)c1,14,0,-6,-7,-10,1
CC(OC(=O)c1ccccc1Oc1ccccc1)C(=O)NC1CC1 (centres undefined),59*,-3,-2,3,10,10
COc1ccc(CN(C)C(=O)c2cc(-c3ccccc3)nc3ccc(C)cc23)c(OC)c1,11,17,nt,nt,53*,nt
CCN(CC)S(=O)(=O)c1ccc(C(=O)NC(C)(C)C)cc1,-12,-12,5,-1,4,-4
COc1nc(N)nc2c1ncn2C1OC(CO)CC1O (centres undefined),9,5,nt,nt,21,nt
CC1(C(=O)Nc2cccc3cccnc23)CCN1Cc1csc2ccccc12 (centres undefined),4,8,nt,nt,-9,nt
Cc1ccc(NC(=O)c2cc3c(s2)CCCC3)cc1S(=O)(=O)Nc1ccccc1Cl,46,32,-2,3,78*,42
CCN1CCN(C2=C(NS(=O)(=O)c3ccc(Br)cc3)C(=O)c3ccccc3C2=O)CC1,3,45,6,13,-14,nt
O=C(N/N=C/c1cc(Cl)cc([N+](=O)[O-])c1O)NC12CC3CC(CC(C3)C1)C2,43,3,-2,2,66*,-10
Cn1nnnc1Sc1ncnc2scc(-c3cccc(F)c3)c12,43,15,nt,nt,64*,nt
COc1cc(S(=O)(=O)N2CCN(C(=O)c3cccs3)CC2)ccc1NC(C)=O,-16,3,nt,nt,5,nt
O=C(N/N=C/c1coc2ccccc2c1=O)c1cc(O)cc(O)c1,13,20,8,nt,12,17
Cc1c(O)nc(SC2CC(=O)N(c3cc(Cl)cc(Cl)c3)C2=O)[nH]c1=O (centres undefined),4,5,nt,8,-18,nt
Cc1ccc(N/C=C/C(=O)c2ccco2)c(O)c1,-35,39,3,0,95*,20
Cc1c(NC(=O)c2cccs2)cccc1NC(=O)c1cccs1,-4,-11,-4,1,6,nt
CCOc1ccc(-n2c(C)c(C(C)=O)c3cc(OC(C)=O)ccc32)cc1,42,-2,7,-42,79*,nt

# Screening results: PubChem BioAssay, several laboratories
